From PubChem BioAssay
In the library only some 1.9% were active in any assay of this set; here they are far more common.
Autophagy HCS = autophagy modulators in MEF cells, primary screen, imaging, high-content, MEF GFP-LC3; calls only at 10 µM (by protocol); MEF GFP-LC3 puncta imaging; test concentration mostly 10 µM; 0.98% of 190,000 active;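 active = percentage of spot-positive cells more than 3 SD above its plate mean, without a fluorescence outlier flag or 80% toxicity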;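 also: spot-positive cell cutoff set from DMSO-treated cells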
Efa HMGR inh = inhibitors of E. faecalis class II HMGR, primary screen, biochemical, Enterococcus faecalis | HMG-CoA reductase (Enterococcus faecalis, mvaE) | purified E. faecalis HMGR, NADPH absorbance 340 nm kinetic | inhibition, % at 10 µM | 0.41% of 190,000 active | AID 1066, 2008;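 active = inhibition above a set limit, the median over all tested compounds plus 3 SD, cut at about 9.5% in these data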;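 also: enzyme runs in reverse so mevalonate oxidation gives rising NADPH absorbance; 0% = complete reaction with DMSO and 100% = background rate lacking mevalonate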
Insulin prom inh = inhibitors of insulin promoter-driven GFP, primary screen, imaging, TRM-6 cells (human fetal islet line), eGFP reporter, cell count | reporter expression induced with tamoxifen | inhibition, % at 2 µM | 0.9% of 130,000 active;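 active = inhibition above the mean plus 3 SD, with well images judged a real hit on visual review, cut at about 60% in these data, passing the limit was not always enough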
Ins promoter up = insulin promoter activators in MIN6 cells, imaging, high-content screening, mouse beta cells | MIN6 insulin promoter-GFP reporter; stronger effect = higher value | z-score at 5 µM | 0.3% of 190,000 active | AID 1625, 2009;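 active = z-score above 3 at 5 µM with at least 500 cells counted in the well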
* hit, by the source's call; i = inactive; nt = no result shown; + = active, no number.

SMILES	Autophagy HCS	Efa HMGR inh	Insulin prom inh	Ins promoter up
CCOC(=O)c1ccc(Nc2c(OCC)c(=O)c2=O)cc1	nt	nt	nt	0.64
C=CCn1c(Oc2ccccc2)nc2c1c(=O)n(C)c(=O)n2C	i	16*	nt	-0.31
Cc1cc(C)c2nc(C)cc(Nc3ccc(C(=O)N(C)C)cc3)c2c1	nt	nt	nt	-0.42
Fc1c(CSC(=S)N2CCOCC2)cccc1CSC(=S)N1CCOCC1	nt	nt	nt	-0.72
Cc1cc(C)cc(OCC(=O)Nc2ccc3c(c2)OCO3)c1	i	-13	nt	nt
CCOC(=O)c1c(NC(=O)CC2Nc3ccccc3NC2=O)sc(C)c1C (configuration not stated)	+	-3	3	-0.67
O=C(CCCN1C(=O)c2cccnc2C1=O)Nc1ccc(Br)cc1	i	2	nt	-0.12
Brc1ccc(-c2ccc(/C=N/Nc3nncc(-c4ccccc4)n3)o2)cc1	+	-3	-19	-0.33
Cc1ccc(-n2c(C)nc3c(cnn3-c3ccc(F)cc3)c2=O)cc1C	+	-12	-44	-0.4
COCCNC(=O)Cn1c(=O)n(Cc2ccco2)c(=O)c2ccccc21	i	-7	86*	0.61
O=[N+]([O-])c1ccc(Cl)c(/C=N/Nc2nc(N3CCOCC3)nc(N3CCOCC3)n2)c1	i	-5	-7	1.6
CC(=O)NC(C)C(=O)OCC(=O)Nc1ccc(Br)cc1 (configuration not stated)	i	-5	89*	1.8
COc1ccc(-c2[nH]n(-c3ccc([N+](=O)[O-])cc3)c(=O)c2C=NCc2ccccc2)cc1	+	1	0	nt
O=C(c1cccc(C(F)(F)F)c1)N1CCc2c([nH]c3ccccc23)C1C(F)(F)F (configuration not stated)	nt	nt	nt	-0.68
COc1ccccc1N=C(C)C1=C(O)CC(c2ccccc2)CC1=O (configuration not stated)	+	-3	-163	-0.63
Brc1ccc(/C=N/Nc2nncc(-c3ccccc3)n2)o1	i	-2	57	-0.11
Cc1nc2ccccc2nc1N/N=C/c1ccc(O)cc1	nt	nt	nt	-0.61
Cc1c(C(=O)O)sc2nc(CSc3ncc(C(F)(F)F)cc3Cl)[nH]c(=O)c12	nt	nt	nt	0.04
O=c1oc2ccccc2cc1-c1csc(Nc2nc3ccc(F)cc3s2)n1	i	-3	-56	-0.08
CN(C[C@H](Cc1ccccc1)N(C[C@@H](Cc1cccc2ccccc12)N(CCc1ccccc1)N=O)N=O)N=O	i	-1	nt	-0.57
O=C(CN1C(=O)c2ccccc2S1(=O)=O)NC(Nc1ccccc1F)C(Cl)(Cl)Cl (configuration not stated)	i	-2	nt	0.19
Cc1ccc(SCC(=O)NC(=O)c2ccc(S(=O)(=O)N(C)C)cc2)cc1C	i	-4	3	0.07
CCOc1nc(NC(=O)NS(=O)(=O)c2ccccc2F)nc(-c2ccccc2)n1	i	0	91*	0.85
CCN1C(=O)/C(=C\c2nc3ccccc3c(=O)n2CC)c2ccccc21	+	-4	nt	0.53
Cc1ccc(N(CC(=O)N2CCOCC2)S(=O)(=O)c2ccccc2)cc1	i	12*	-30	-0.25
SMILES	Autophagy HCS	Efa HMGR inh	Insulin prom inh	Ins promoter up
CCOc1ccc(/C(O)=C2/C(=O)C(=O)N(CC3CCCO3)C2c2ccc(C)o2)cc1 (configuration not stated)	i	4	27	0.36
Cc1ccc(Oc2nnc(-c3cccs3)c3ccccc23)cc1	i	-2	81*	0.43
Cc1nc(Sc2ccc(Br)cc2)c(C#N)c(C)c1[N+](=O)[O-]	nt	nt	nt	-1.2
N#CCC(=O)Nc1ccc(C(=O)Nc2cccc(S(N)(=O)=O)c2)cc1	nt	nt	nt	-0.13
COc1cccc(/C=C/C(=O)Nc2ccc3c(c2)OCCO3)c1OC	+	2	nt	-0.58
O=C(O)c1ccc2ncc(NC(=O)c3ccc(F)cc3)c(=O)n2c1	nt	nt	nt	-0.43
CCCCOc1ccccc1NC(=O)Cn1c(-c2nonc2N)nc2ccccc21	+	0	nt	-0.8
CCOC(=O)CSc1nc(=O)n2cccc(C)c2n1	+	-11	nt	0.32
COC(=O)c1ccc(NC(=O)Nc2ccc(F)cc2F)cc1	+	-1	nt	-0.9
COc1ccc(-c2nc(C)c(C(C)=O)n2O)cc1OC	+	-1	67	0.3
N/C(CC(=O)NC1CCCCC1)=N\OCC(=O)Nc1ccc(Cl)c(Cl)c1	nt	nt	nt	0.09
COc1cc2c(cc1OC)C(C)N(C(=O)c1cccs1)CC2 (configuration not stated)	i	-8	nt	0.49
COc1ccc(Cl)cc1NC(=O)CCNC(=O)OCc1ccccc1	i	-3	nt	0.17
COc1ccc(N2CCN(C(CNC(=O)C(C)(C)C)c3ccco3)CC2)cc1 (configuration not stated)	i	11*	nt	0.61
COc1ccc(-c2ccc(C#N)c(SCC(=O)Nc3sc4c(c3C#N)CCC4)n2)cc1OC	+	-5	-44	-0.48
NNc1nc2c(Cl)ccc(Cl)c2s1	i	19*	22	-0.35
CC(C)OP(=O)(OC(C)C)/C(C=O)=N\Nc1ccc([N+](=O)[O-])cc1	nt	nt	nt	-0.76
